Screens from PubChem BioAssay.
Shown is part of a subset that was picked to be rich in hits.
Cycloheximide cs = Cycloheximide Counterscreen for Small Molecule Inhibitors of Shiga Toxin | cell reporter, cycloheximide protein synthesis inhibition counterscreen | max response, % | 12% of 300,000 active; in the data active = max response mostly above about 13%, no sharp cut-off; inactive = mostly below about 14%; note: read at 38.3 µM for the half of the compounds with a filed dose
LmPK inh = qHTS Assay for Inhibitors of Leishmania Mexicana Pyruvate Kinase (LmPK); AID 1721, 2009; Q27686; Potency, µM (series often up to 57.5 µM), actives largely listed as inhibitors; 0.37% of 290,000 active; purified LmPK, Kinase-Glo ATP luminescence, 1 h
Target sequence (Q27686 whole entry, looked up): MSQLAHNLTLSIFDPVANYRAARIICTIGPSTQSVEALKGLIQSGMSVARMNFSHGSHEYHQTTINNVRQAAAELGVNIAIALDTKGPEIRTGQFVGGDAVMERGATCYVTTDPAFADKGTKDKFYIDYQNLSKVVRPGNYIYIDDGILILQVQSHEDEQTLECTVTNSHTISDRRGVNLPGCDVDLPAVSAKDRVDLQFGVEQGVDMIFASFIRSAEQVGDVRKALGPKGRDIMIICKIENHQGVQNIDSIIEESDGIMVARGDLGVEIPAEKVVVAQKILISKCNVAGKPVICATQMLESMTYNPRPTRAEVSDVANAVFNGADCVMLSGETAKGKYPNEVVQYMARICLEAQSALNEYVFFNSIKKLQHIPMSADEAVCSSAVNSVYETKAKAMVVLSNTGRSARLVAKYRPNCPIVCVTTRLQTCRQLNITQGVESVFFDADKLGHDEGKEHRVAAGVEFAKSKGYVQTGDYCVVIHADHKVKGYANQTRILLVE
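Screened at intermediate enzyme activity to detect both inhibitors and activators: LmPK at 0.1 nM, with a 0.5 nM enzyme column as activation reference. PEP 0.5 mM, ADP 0.1 mM; ATP detected by luminescence after 1 h.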
RE007 growth inh = qHTS Assay for Inhibitors of the HIV-1 protein Vpr | Potency, µM (doses to about 92.2 µM), most hits filed as inhibitors | AID 651644, 2012 | S. pombe RE007 Vpr strain, BacTiter-Glo ATP luminescence, 24 h | 0.21% of 360,000 active; active = well fitted falling curve with a large enough effect; inconclusive = small, poorly fitted or top-dose-only effect; inactive = no such curve, though single readings can be large or run the other way; note: nearly all actives have a fitted effect of over 50% in size
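Fission yeast RE007 carrying one integrated HIV-1 vpr copy, seeded at OD 0.01 in PMG+AL medium with 23 nL pinned compound. Grown 24 h at 30 degrees; viability read by BacTiter-Glo luminescence after 5 min.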
Tb PYK inh = qHTS of Trypanosoma Brucei Inhibitors; 0.12% of 410,000 active; TbPYK enzyme, Kinase-Glo Plus ATP luminescence, 45 min; Potency, µM (series often up to 76.8 µM), hits mostly inhibitors; pyruvate kinase (Trypanosoma brucei), Q57TT1; note: nearly all actives have a fitted effect of over 50% in size
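In this concentration-response screen, enzyme-free wells defined baseline while DMSO plates tracked drift. Each reaction combined TbPYK, substrate, compound and 130 uM ADP for 45 min at room temperature. Kinase-Glo Plus luminescence gave the signal.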
Shiga toxin inh = A qHTS for Small Molecule Inhibitors of Shiga Toxin | Vero cells, Shiga toxin protein synthesis inhibition reporter | inhibition, % at 38.7 µM | AID 2315, 2010 | 9.2% of 290,000 active; in the data active = inhibition mostly above about 28%, no sharp cut-off; inactive = mostly below about 43%
FBPA Giardia inh = qHTS Assay for Inhibitors of Fructose-1,6-bisphosphate Aldolase from Giardia Lamblia; 0.71% of 290,000 active; purified Giardia FBPA; A8B2U2; Potency, µM (highest dose often 59.6 µM), most hits filed as inhibitors; note: nearly all actives have a fitted effect of over 55% in size
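Giardia FBPA (40 nM reagent) was preincubated 10 min at RT with compound (up to 57.5 uM final), then substrate plus GAPDH/TPI/NAD/arsenate coupling system with diaphorase/resazurin was added; resorufin fluorescence (525/598 nm) was read after 20 min.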
Of the large screens only hits and unclear results are named; the others gave an inactive call. Unless noted, calls come from the whole dose curve; as a rule, active = well fitted curve in the direction sought with a large enough effect; inconclusive = small, poorly fitted or top-dose-only effect, or another doubt; inactive = no such curve, though single readings can be large; an effect the other way counts as inactive or inconclusive.

C[n+]1ccccc1/C=C/c1ccc2ncccc2c1	Cycloheximide cs 27, Shiga toxin inh 40
CCOC(=O)c1ccc(N2C(=O)CC(N3CCC(Nc4ccc(F)cc4)CC3)C2=O)cc1 (configuration not stated)	RE007 growth inh 7.9µM
O=c1oc2ccccc2n1CCCOc1ccccc1	Cycloheximide cs 33, Shiga toxin inh 95
CC(/C=N/N1CCN(c2ccccn2)CC1)=C\c1ccccc1	Cycloheximide cs 23, Shiga toxin inh 47
COc1ccccc1NC(=O)Nc1nnc(C(C)C)s1	Cycloheximide cs 51, Shiga toxin inh 75
COc1ccc(CCNC(=O)C2=COCCO2)cc1	Cycloheximide cs 24, Shiga toxin inh 66
Cc1nn(CC(=O)NCCc2cccs2)c(=O)c2nn(-c3ccccc3)c(C)c12	Cycloheximide cs 22.5, Shiga toxin inh 18.6
O=C(c1cccc(S(=O)(=O)N2CCN(c3ccc(F)cc3)CC2)c1)N1CCN(c2ccccc2O)CC1	none (no result: Cycloheximide cs, LmPK inh, Shiga toxin inh, FBPA Giardia inh)
O=C1CCCc2c1sc1nc3n(c(=O)c21)CCCCC3	none
Cc1cc(C)cc(Nc2cc(C)nc3nc(-c4ccco4)nn23)c1	none (no result: Cycloheximide cs, LmPK inh, RE007 growth inh, Shiga toxin inh, FBPA Giardia inh)
CCN(Cc1ccccc1)c1ccccc1	none (no result: Cycloheximide cs, LmPK inh, Shiga toxin inh, FBPA Giardia inh)
Cc1ccccc1NC(=O)Nc1ccccc1Br	none
O=c1c2c3c(sc2nc2n1CCCCC2)C(O)CCC3 (configuration not stated)	Cycloheximide cs 55, Shiga toxin inh 70
CSc1cccc(-c2nnc(NC(=O)c3cccc(N4C(=O)CCC4=O)c3)o2)c1	none (no result: Cycloheximide cs, LmPK inh, Shiga toxin inh, FBPA Giardia inh)
Cc1ccnc(N/C=C(\C#N)c2nc(-c3cccc(Br)c3)cs2)c1	Cycloheximide cs 15
Cc1cc(C)cc(NC(=O)[C@H](Cc2c[nH]c3ccccc23)NC(=O)[C@@H]2Cc3ccccc3CN2)c1	FBPA Giardia inh inconclusive
Cn1ccnc1SCC(=O)Nc1ccc(Cl)cn1	Cycloheximide cs 23
Cc1c(NC(=O)C(C)C)cccc1-c1nc2ncccc2o1	none
Cc1nc(NC(=O)c2ccccc2)sc1C	Cycloheximide cs 27 (no result: Shiga toxin inh)
COc1ccc(OCC(=O)Nc2nnc3n2CCS3)cc1	none (no result: Cycloheximide cs, LmPK inh, RE007 growth inh, Shiga toxin inh, FBPA Giardia inh)
CNc1ccccc(-c2ccc3ccccc3n2)c1=O	Cycloheximide cs 59, Shiga toxin inh 52, FBPA Giardia inh inconclusive
COc1cc(C)ccc1OCCSc1nc2ccc(NC(=O)c3ccco3)cc2s1	none (no result: Cycloheximide cs, LmPK inh, RE007 growth inh, Shiga toxin inh, FBPA Giardia inh)
CC1(C)CC(=Cc2ccccc2[N+](=O)[O-])C(=O)c2ccccc21	none (no result: Cycloheximide cs, LmPK inh, Shiga toxin inh, FBPA Giardia inh)
Cc1ccc(CNC(=O)Cn2ncn3cccc3c2=O)cc1	Cycloheximide cs 21, Shiga toxin inh 23
CCOC(=O)c1c(NC(=O)CN2CCCc3ccccc32)sc(C(C)=O)c1C	none
CC(=O)N1N=C(c2cccc(Cl)c2)OC1c1ccc(C(C)C)cc1 (configuration not stated)	Cycloheximide cs 23 (no result: Tb PYK inh)
O/N=C/c1ccc(OCc2ccccc2)c(Cl)c1	Cycloheximide cs 37, Shiga toxin inh 76
COc1ccc(NC(=O)C[C@H]2C(=O)N(Cc3ccccc3)C[C@@H]2C)cc1	none (no result: Cycloheximide cs, LmPK inh, Shiga toxin inh, FBPA Giardia inh)
CCOc1ccc(N2C(=O)CC(N)C2=O)cc1 (configuration not stated)	RE007 growth inh 7.1µM
Cc1ccc(C(=O)Nc2ccc(C(=O)N3CCCCC3)cc2)cc1	Cycloheximide cs 27
Cc1ccc(S(=O)(=O)CCC(=O)OCC(=O)Nc2ccc(N3CCOCC3)cc2)cc1	none (no result: Cycloheximide cs, LmPK inh, Shiga toxin inh, FBPA Giardia inh)
CCCOC(=O)c1ccc(NC(=O)c2ccc(Br)o2)cc1	Cycloheximide cs 56.3, RE007 growth inh inconclusive, Shiga toxin inh 52.3
COc1ccc(CC(=O)O/N=C(\N)c2ccc(Br)cc2)cc1OC	none
Cc1ccc(-c2cc(C(=O)N/N=C/c3cccnc3)c3ccccc3n2)cc1C	none (no result: Cycloheximide cs, LmPK inh, Shiga toxin inh, FBPA Giardia inh)
Cc1c(O)cnc2nn(-c3ccccc3)c(=N)n12	none (no result: Cycloheximide cs, LmPK inh, Shiga toxin inh, FBPA Giardia inh)
CCc1ccc(NCc2cc3ccc(OC)cc3n(CC(=O)Nc3ccc(F)cc3F)c2=O)cc1	none (no result: Cycloheximide cs, LmPK inh, RE007 growth inh, Shiga toxin inh, FBPA Giardia inh)
